Rows were chosen to be rich in hits. Some 21% of all compounds tested hit in one or more screens of this group.
Shiga inhibitor – Shiga toxin inhibition | Vero cells, Shiga toxin protein synthesis inhibition reporter | inhibition, % at 38.7 µM | actives 9.2% (n = 290,000) | AID 2315; in the data active = inhibition mostly above about 28%, no sharp cut-off; inactive = mostly below about 43%; note: 0% is about no effect
Pf growth 48h – P. falciparum growth inhibition at 48 hours (one generation); P. falciparum luciferase growth in erythrocytes, 48 h; Potency, µM (series often up to 28.7 µM), for the others: top-dose activity change, negative = inhibition, usual class: inhibitors; actives 5.9% (n = 310,000); AID 504832; note: potency is the fitted concentration of half-maximal effect; % is set by controls: 0 for no effect and ±100 for the full control effect
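Luminescence readout; reporter = integrated firefly luciferase in P. falciparum. RBC culture at 2% hematocrit, 0.1% parasitemia final, 37 C/5% CO2; decreased signal taken as growth inhibition.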
CHX counter – counter-screen for Shiga toxin inhibitors: cycloheximide protein synthesis inhibition; cell reporter, cycloheximide protein synthesis inhibition counterscreen; max response, %; actives 12% (n = 300,000); in the data active = max response mostly above about 13%, no sharp cut-off; inactive = mostly below about 14%; note: read at 38.3 µM for the half of the compounds with a filed dose; 0% is about no effect
Sm TGR block – S. mansoni TGR enzyme inhibition | Potency, µM (highest dose often 114 µM), inactives show at the top dose activity change, negative = inhibition, actives largely listed as inhibitors | purified TGR, DTNB reduction, TNB absorbance 405 nm | AID 485364 | actives 3% (n = 360,000) | Q962Y6; note: potency is the fitted concentration of half-maximal effect; % is set by controls: 0 for no effect and ±100 for the full control effect; nearly all actives have a fitted effect of over 60% in size
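TGR 20 nM + NADPH 100 uM (dispensed conc.), cpd preinc 15 min RT; start with NADPH (500 uM addition) then DTNB (15 mM addition). Kinetic TNB absorbance, 405 nm filter. Four-parameter Hill fit across titration.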
NS1 function inh – blocks influenza NS1 protein function. Potency, µM (top dose mostly 46.1 µM), without a hit: at the highest dose activity, positive = more growth. actives 0.4% (n = 270,000); calls by dose curve; note: potency is the fitted concentration of half-maximal effect; actives are rising curves; nearly all actives have a fitted effect of over 50% in size
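In this qHTS, NS1 from influenza A is expressed in budding yeast, where it slows growth. Cells are switched from glucose to 2% galactose medium (pH 6.0, -URA), treated with compound, and growth recovery is read at OD600.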
Pf growth 96h – P. falciparum growth inhibition at 96 hour, primary screen for plastid delayed-death inhibitors | P. falciparum luciferase reporter growth, 96 h | Potency, µM (series often up to 28.7 µM), without a hit: at the highest dose activity change, negative = inhibition, hits mostly inhibitors | actives 6.9% (n = 320,000) | AID 504834; note: potency is the fitted concentration of half-maximal effect; % is set by controls: 0 for no effect and ±100 for the full control effect
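Luminescence readout: decreased luciferase signal marks inhibited growth of reporter-expressing P. falciparum in infected red cells (2% hematocrit, 0.05% parasitemia final), exposed to compound two generations (96 h, 37 C, 5% CO2).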
* hit, by the source's call; u = inconclusive; x = no result shown; [ ] = dose if it differs, or a comment. Unless noted, calls come from the whole dose curve; as a rule, active = well fitted curve in the direction sought with a large enough effect; inconclusive = small, poorly fitted or top-dose-only effect, or another doubt; inactive = no such curve, though single readings can be large; an effect the other way counts as inactive or inconclusive.

SMILES | Shiga inhibitor | Pf growth 48h | CHX counter | Sm TGR block | NS1 function inh | Pf growth 96h
CC(=O)OC1C[C@H](O[C@@H]2C(O)C[C@H](O[C@@H]3C(O)C[C@@H](OC4CC[C@]5(C)C(CCC6C5CC(O)[C@@]5(C)C(C7=CC(=O)OC7)CC[C@@]65O)C4)OC3C)OC2C)O[C@H](C)[C@H]1O[C@H]1OC(CO)C(O)C(O)C1O (stereo partly drawn) | x | 8.49µM* | x | x | x | 4.78µM*
CCOC(=O)c1c(Nc2ccc(Cl)cc2)sc(/C=C2\C=Nc3ccccc32)c1O | -7.3 | 4.15µM* | -3.7 | 6.2% | 1.2% | x
CCc1ccccc1NC(=O)Cn1nnc(-c2nc(-c3ccc(C)cc3)no2)c1N | x | x | x | 10.1% | x | x
CN1CCC(=O)N([C@H](CN=[N+]=[N-])Cc2ccccc2)CC1 | -10.4 | -5.8% | -1.3 | 0.1% | 7.5% | 55.1%
CCN(CC)S(=O)(=O)c1ccc(-c2cn3cc(Cl)ccc3n2)cc1 | 20.0 | -13.3% | 18.8 | 1.9% | -7.5% | 35.7%
CCOc1ccc(OCC)c(NC(=O)CC2Oc3ccc(C)cc3NC2=O)c1 (stereo not drawn) | -10.6 | x | -5.4 | -11.3% | 5.2% | 10.4µM*
CN(CC(=O)O)c1ccc(C(F)(F)F)cc1[N+](=O)[O-] | -7.6 | 19.6% | 10.8 | 4.6% | 5.5% | 40.3%[1.15 µM]
COc1cc(CN2CC=C(c3ccc(F)cc3)CC2)cc(OC)c1 | -3.6 | -3.6% | -2.7 | 0.8% | 2.1% | -103.8%
Nc1[nH]c(N=NC(=O)c2ccc(F)cc2)c2ccccc12 | 121.1* | -21.2% | 90.9* | 5.7% | 25.3% | u
O=C(C[n+]1cccc2ccccc21)c1ccc(NC(=O)c2ccccc2)cc1 | 13.4 | 2.08µM* | -0.4 | -2.9% | x | u
O=C(CSc1nc(O)c(Cc2ccccc2)c(=O)[nH]1)c1ccccc1 | -3.9 | 45.6% | 6.1 | -2.1% | u | 3.3%
Cc1c(C(=O)N(Cc2ccc(N(C)C)cc2)CC2CCCO2)oc2ccccc12 (stereo not drawn) | 14.3 | -21.1% | -0.7 | -29.4% | -40.8% | 4.15µM*
O=C(CSc1nnc(-c2cccs2)o1)Oc1ccc(Cl)cc1 | x | x | x | -11.8% | x | x
Clc1ccc(-c2cn3cc(Cl)ccc3n2)cc1 | 73.9* | x | 42.2* | -21.6% | -2.8% | 77.8%
COC(=O)C1=C(C)NC(=O)NC1c1ccccc1 (stereo not drawn) | 9.7 | -8.5% | -1.2 | -3.2% | -6.6% | u
CC(C)(C)CC(C)(C)NCC(O)COc1c(F)cc(Br)cc1F (stereo not drawn) | -9.5 | x | -4.7 | 0.0% | -7.6% | 0.586µM*
COc1cccc(NC(=O)c2ccnc(N3CCC(C(=O)NCc4cc(OC)ccc4OC)CC3)c2)c1 | 1.2 | u | 5.8 | 2.5% | -8.9% | u
COc1cccc(N2C(=O)CC(NNC(=O)c3cccs3)C2=O)c1 (stereo not drawn) | 43.1* | 18.7% | 19.0* | -1.3% | 16.6% | 37.7%
Cc1[nH]c2c(C)cccc2c1CN1CCC(CO)(Cc2ccccc2)CC1 | -14.1 | u | 15.5 | -3.2% | 0.5% | -28.3%
O=C(NC1(C(F)(F)F)C(=O)Nc2c1c(=O)[nH]c(=O)n2-c1ccccc1)c1ccccc1Cl (stereo not drawn) | x | x | x | 7.8% | x | x
Cc1cc(NC(=O)c2cc(-c3ccco3)on2)no1 | -10.6 | 126.6% | 2.5 | 0.0% | -69.8% | -2.1%
CCCCN1C(=O)/C(=C2/Sc3ccc(OC)cc3N2CC)SC1=S | x | 30.9% | -2.2 | -25.2% | -0.5% | 9.28µM*
Cc1cccc(N2CCN(C(=O)CN3C(=O)NC(C)(C4CC4)C3=O)CC2)c1C (stereo not drawn) | x | u | x | -3.9% | x | 30.5%
COc1ccc(/C=C/c2noc(-c3ccccc3O)n2)cc1 | 82.6* | -24.2% | 56.2* | 0.9% | 14.9% | u
CC(C)N1CCN(C(=O)C2CCC(=O)N(CCc3cccc(F)c3)C2)CC1 (stereo not drawn) | -6.4 | 34.4% | 2.3 | -15.6% | -2.4% | 4.0%
SMILES | Shiga inhibitor | Pf growth 48h | CHX counter | Sm TGR block | NS1 function inh | Pf growth 96h
CC(=O)c1ccc(S(=O)(=O)Nc2cccc(-c3ccc(N4CCCCC4)nn3)c2)cc1 | x | x | x | -4.9% | x | x
CCOC(=O)N1CCC(NC(=O)CS(=O)Cc2nc(-c3ccc(Cl)cc3)oc2C)CC1 (stereo not drawn) | -5.0 | -8.3% | -2.0 | 39.8µM* | -0.1% | u
COc1ccc(NC(=O)Nc2ccccc2F)c([N+](=O)[O-])c1 | 69.5* | 82.1% | 25.9* | 5.2% | -4.6% | u
CCCCNC(=S)N=Nc1c(O)n(Cc2ccccc2)c2ccccc12 | -12.3 | 13.1µM* | -0.9 | -5.1% | 12.6% | 10.4µM*
O=C(NC(=S)Nc1ccc(N2CCCCC2)cc1)c1cccs1 | 78.7* | u | 51.7* | 39.8µM* | -0.5% | u
O=S(=O)(c1cccs1)N1CN(C2CCCCC2)c2nc3ccccc3nc21 | 0.5 | 11.7µM* | -2.7 | -22.9% | 1.8% | 5.22µM*
COc1cccc(NC(=O)c2ccc(N3C(=O)C4CC=C(C)CC4C3=O)cc2)c1 (stereo not drawn) | 57.0 | 18.1% | 12.2 | -10.5% | -2.3% | 1.47µM*
COCCNC(=O)C(NC(=O)C1CCCCC1)C12CC3CC(CC(C3)C1)C2 (stereo not drawn) | -18.9 | u | -5.8 | 20.7% | -3.0% | 1.47µM*
Cc1cc(C)c(S(=O)(=O)N2CCN(C(=O)c3ccc4c(c3)OCO4)CC2)c(C)c1 | -6.0 | u | -4.8 | 12.2% | -37.4% | 1.9%
CC(C)C(=O)N1CCN(c2nc(-c3ccccc3)c3c(c2C#N)CCCC3)CC1 | -7.6 | x | -4.7 | 0.5% | 7.4% | 8.28µM*
CC(=O)Nc1ccc(S(=O)(=O)Nc2nc3ccccc3nc2-n2ccc(=NC(=O)c3ccc(F)cc3)cc2)cc1 | -15.1 | -13.2% | -0.8 | -6.6% | x | -1.1%
CN(c1ccccc1)S(=O)(=O)c1ccc(NC(=O)C2CC2)cc1 | -11.3 | 33.7% | 0.3 | 1.8% | -2.1% | 6.57µM*
CC1(C)CC(=O)c2c(O)cc(OCC(=O)Nc3ccc(CCO)cc3)cc2O1 | 15.9 | -4.5% | 15.5* | -24.0% | -13.7% | u
COc1ccc(-c2noc(CN(C(=O)c3ccc(C)cc3C)C(C)C)n2)cc1 | x | x | x | 6.0% | x | x
CN(C)c1ccc(CNc2ccc3c(c2)ncn3C)cc1 | 17.9 | x | 19.6* | 35.5µM* | 0.1% | 53.2%
O=C(N=Nc1c(O)n(Cc2ccccc2)c2ccccc12)c1ccncc1 | 24.5 | 11.7µM* | 1.8 | 6.0% | -1.4% | 13.1µM*

Assay outcomes (PubChem BioAssay)
